Bioassay records from PubChem.
HP1b chromo inh: HP1-beta chromodomain-methylated histone interaction inhibition; AlphaScreen HP1-beta / biotin-H3K9me3 peptide binding; Potency, µM (highest dose often 114 µM), most hits filed as inhibitors; hit rate 0.56% among 390,000; further: nearly all actives have a fitted effect of over 70% in size
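HP1-beta protein (50 nM final) preincubated 30 min at room temperature with biotinylated H3(1-18)K9me3 peptide (50 nM) in PBS pH 7.4, 0.01% Tween-20, then compound added for 30 min. AlphaScreen streptavidin donor/nickel chelate acceptor beads (10 ug/mL final), 30 min dark, luminescence read.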
PLK1 PBD inh: blocks phosphopeptide binding to human PLK1 polo-box domain; P53350; Plk1 PBD binding of FITC phosphopeptide, fluorescence polarization; Potency, µM, hits mostly inhibitors; hit rate 2.8% among 360,000; further: series mostly up to about 57 µM; nearly all actives have a fitted effect of over 65% in size
JMJD2A Tudor: blocks the human JMJD2A Tudor domain; O75164; AlphaScreen JMJD2A-Tudor / H3K4me3 peptide binding; Potency, µM (series often up to 114 µM), actives largely listed as inhibitors; hit rate 4.4% among 390,000; AID 504339; further: nearly all actives have a fitted effect of over 50% in size
PI5P4K alpha inh: inhibitors of human PI5P4K alpha | hit rate 1.2% among 330,000 | PI5P4Kalpha enzyme, ADP-Glo luminescence, 60 min; active compounds read low | max response, %; active means max response of -50% or lower; inconclusive means between -30% and -50%; inactive means -30% or higher; further: value at the top dose of about 77 µM
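PI5P4Kalpha ADP-Glo assay; 5 microM ATP final; 60 min RT reaction; HEPES pH 7.4/EGTA/CHAPS, 5% DMSO; controls lacking substrate or enzyme; luminescent end-point.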
KAT2A inh: blocks human GCN5L2 histone acetyltransferase. Q92830. GCN5L2 HAT assay, ThioGlo1 CoA-SH fluorescence. Potency, µM (highest dose often 58.9 µM), usual class: inhibitors. hit rate 0.21% among 390,000. AID 504327
Target sequence (Q92830 whole entry, looked up): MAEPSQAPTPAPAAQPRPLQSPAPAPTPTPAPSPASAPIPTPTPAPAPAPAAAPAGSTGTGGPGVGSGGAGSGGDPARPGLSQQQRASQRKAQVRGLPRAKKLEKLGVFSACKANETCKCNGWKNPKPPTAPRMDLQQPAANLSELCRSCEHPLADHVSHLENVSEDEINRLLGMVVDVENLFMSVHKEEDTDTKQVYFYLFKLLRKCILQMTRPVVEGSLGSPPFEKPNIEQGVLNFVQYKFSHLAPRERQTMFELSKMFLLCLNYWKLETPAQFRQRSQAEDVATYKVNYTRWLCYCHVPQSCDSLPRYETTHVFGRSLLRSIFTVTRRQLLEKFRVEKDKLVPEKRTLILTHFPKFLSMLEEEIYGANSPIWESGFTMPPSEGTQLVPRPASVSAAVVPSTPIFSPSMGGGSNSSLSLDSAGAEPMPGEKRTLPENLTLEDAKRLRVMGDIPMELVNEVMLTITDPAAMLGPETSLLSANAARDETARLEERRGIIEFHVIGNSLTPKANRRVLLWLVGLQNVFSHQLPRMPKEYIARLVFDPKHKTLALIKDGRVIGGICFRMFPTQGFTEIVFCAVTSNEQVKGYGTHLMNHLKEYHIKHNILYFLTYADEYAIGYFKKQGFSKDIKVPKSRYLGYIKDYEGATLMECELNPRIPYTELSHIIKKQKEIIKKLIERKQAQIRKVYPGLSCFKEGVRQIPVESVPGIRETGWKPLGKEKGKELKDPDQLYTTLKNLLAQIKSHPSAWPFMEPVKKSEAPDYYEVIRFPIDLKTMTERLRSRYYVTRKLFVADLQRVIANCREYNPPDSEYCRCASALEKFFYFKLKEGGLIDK
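GCN5L2 (20nM final) in 50mM HEPES, 0.1mM EDTA pH 7.5, 0.01% Tween-20 was preincubated 15 min at room temperature with compound, then given ThioGlo1 (50uM), H3(1-25) peptide (75uM) and acetyl-CoA (70uM); CoA-thiol fluorescence (Ex340/Em540) was read at 0 and 20 min.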
BAZ2B inh: BAZ2B (human) inhibition | hit rate 4.4% among 360,000 | Potency, µM (doses to about 114 µM), hits mostly inhibitors | AlphaScreen BAZ2B-H3K14Ac peptide displacement; further: nearly all actives have a fitted effect of over 60% in size
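AlphaScreen displacement of biotin-H3(5-23)K14Ac peptide (50 nM final) from BAZ2B (50 nM final) in PBS pH 7.4, 0.01% Tween-20; complex preformed 30 min RT, then compounds (top 110 uM) 30 min RT, beads 20 min dark.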
Hits are given with their value; [ ] = dose if it differs, or a comment. Hits are enriched below; roughly 7% of the tested compounds scored in any of these assays. Unless noted, the call rests on the fitted dose curve; in most records, active means well fitted curve in the direction sought with a large enough effect; inconclusive means small, poorly fitted or top-dose-only effect, or another doubt; inactive means no such curve, though single readings can be large; an effect the other way counts as inactive or inconclusive.

What do the screens show for `Nc1ccc2nc(-c3ccccc3)[nH]c2c1`?
HP1b chromo inh: inactive; PLK1 PBD inh: inactive; JMJD2A Tudor: inactive; PI5P4K alpha inh: inactive; KAT2A inh: inconclusive; BAZ2B inh: inconclusive

Results for COc1ccccc1CN1CCCCCC1 ?
HP1b chromo inh: inconclusive; PLK1 PBD inh: inactive; JMJD2A Tudor: 1.26µM; PI5P4K alpha inh: inactive; KAT2A inh: inactive; BAZ2B inh: inconclusive

Results for O=C1c2ccccc2C(=O)c2[nH]c(=O)[nH]c21 ?
HP1b chromo inh: inactive; PLK1 PBD inh: inactive; JMJD2A Tudor: inactive; PI5P4K alpha inh: -69; KAT2A inh: inactive; BAZ2B inh: inactive

What do the screens show for `Cc1ccc(S(=O)(=O)n2nc(C)c(S(=O)(=O)N3CCC(C)CC3)c2C)cc1`?
HP1b chromo inh: inactive; JMJD2A Tudor: 79µM; KAT2A inh: inactive; BAZ2B inh: inactive

Results for CCN(CC(=O)Nc1ccccc1OC)CC(=O)Nc1ccccc1C(F)(F)F ?
HP1b chromo inh: inactive; PLK1 PBD inh: inactive; JMJD2A Tudor: inactive; PI5P4K alpha inh: inactive; KAT2A inh: inactive

What do the screens show for `O=C(NC1CCCCCC1)C(=S)N1CCOCC1`?
HP1b chromo inh: inconclusive; PLK1 PBD inh: 5.3µM; JMJD2A Tudor: 79µM; PI5P4K alpha inh: inactive; KAT2A inh: inactive; BAZ2B inh: inconclusive

How did Cc1ccc(OCC(=O)N(Cc2ccc(N(C)C)cc2)C2CCS(=O)(=O)C2)cc1 (centres undefined) do in these assays?
HP1b chromo inh: inactive; PLK1 PBD inh: inactive; JMJD2A Tudor: inconclusive; PI5P4K alpha inh: inactive; KAT2A inh: inactive; BAZ2B inh: inconclusive

How did CCOc1ccc(OCC)c(S(=O)(=O)NCc2ccccn2)c1 do in these assays?
HP1b chromo inh: inactive; PLK1 PBD inh: inactive; JMJD2A Tudor: 89.1µM; KAT2A inh: inconclusive; BAZ2B inh: inactive

What do the screens show for `Cn1c(=O)c(NCCc2ccccc2)c2c3c(cccc31)C(=O)c1ccccc1-2`?
HP1b chromo inh: inactive; PLK1 PBD inh: 3.8µM; JMJD2A Tudor: inactive; PI5P4K alpha inh: inactive; KAT2A inh: inactive; BAZ2B inh: inactive

How did Cn1ncc(Cl)c1C(=O)Nc1cccc(Cl)c1 do in these assays?
HP1b chromo inh: inactive; PLK1 PBD inh: 23.8µM; JMJD2A Tudor: 89.1µM; PI5P4K alpha inh: inactive; KAT2A inh: inactive; BAZ2B inh: inactive

What do the screens show for `COc1ccc(N=Nc2nc3ccc(Br)cc3n2C)cc1`?
HP1b chromo inh: inconclusive; PLK1 PBD inh: inconclusive; JMJD2A Tudor: inconclusive; PI5P4K alpha inh: inactive; KAT2A inh: inactive; BAZ2B inh: 63µM

What do the screens show for `CCC(CC)C(=O)Nc1c(C)n(C)n(-c2ccccc2)c1=O`?
HP1b chromo inh: inactive; PLK1 PBD inh: inactive; JMJD2A Tudor: inactive; PI5P4K alpha inh: inactive; KAT2A inh: inactive; BAZ2B inh: inactive

Results for Oc1ccc(Cl)cc1C=NN1CCCCCC1 ?
HP1b chromo inh: inactive; PLK1 PBD inh: inactive; JMJD2A Tudor: 56.2µM; PI5P4K alpha inh: inactive

Results for CCCCCC(=O)O/N=C(\C)c1ccn(S(=O)(=O)c2ccccc2)c1 ?
HP1b chromo inh: inactive; PLK1 PBD inh: inactive; JMJD2A Tudor: inactive; PI5P4K alpha inh: inactive; KAT2A inh: inactive; BAZ2B inh: inactive

What do the screens show for `O=C(Nc1ccccn1)c1ccc2c(c1)OCCO2`?
HP1b chromo inh: inactive; PLK1 PBD inh: inactive; JMJD2A Tudor: inactive; PI5P4K alpha inh: inactive; KAT2A inh: inactive; BAZ2B inh: inactive

How did NC(=O)C1CCN(c2nc(-c3ccccc3C(F)(F)F)cs2)CC1 do in these assays?
HP1b chromo inh: inactive; JMJD2A Tudor: 79.4µM; KAT2A inh: inactive; BAZ2B inh: inactive

What do the screens show for `CCN(c1ccccc1)S(=O)(=O)c1ccc(Cl)c(NC(=O)CSc2nncs2)c1`?
HP1b chromo inh: inactive; PLK1 PBD inh: inactive; JMJD2A Tudor: 79µM; PI5P4K alpha inh: inactive; KAT2A inh: inactive; BAZ2B inh: inactive

Results for O=C(NCc1ccccc1)C1Cc2c(-c3ccc(Cl)cc3)ccnc2O1 (centres undefined) ?
PLK1 PBD inh: inactive; PI5P4K alpha inh: inactive

How did CN1c2ccc(Cl)cc2-c2nc(SCC(=O)NCc3ccccc3)ncc2S1(=O)=O do in these assays?
HP1b chromo inh: inactive; JMJD2A Tudor: inactive; KAT2A inh: inactive; BAZ2B inh: inactive

Results for CC1=C(C(=O)OCC(Br)(Br)Br)C(c2cccc([N+](=O)[O-])c2)NC(=O)N1CCCC(=O)O (centres undefined) ?
HP1b chromo inh: inactive; PLK1 PBD inh: inactive; JMJD2A Tudor: inactive; PI5P4K alpha inh: -64

Results for CCCCNC(=O)C1(C)CCCCN1C(=O)c1cccc(OC(F)(F)F)c1 (centres undefined) ?
PLK1 PBD inh: inactive; PI5P4K alpha inh: inactive

What do the screens show for `c1ccc2[nH]c3cc4ncnc4cc3nc2c1`?
HP1b chromo inh: inactive; PLK1 PBD inh: 24µM; JMJD2A Tudor: inactive; PI5P4K alpha inh: inactive; KAT2A inh: inactive; BAZ2B inh: inactive

How did CCCCNc1c2c3c(cccc3n(C)c1=O)C(=O)c1ccccc1-2 do in these assays?
HP1b chromo inh: inactive; PLK1 PBD inh: 2.4µM; JMJD2A Tudor: inactive; KAT2A inh: inactive; BAZ2B inh: inactive

What do the screens show for `COc1cccc(N2CCN(Cc3cccnc3)CC2)c1`?
HP1b chromo inh: 56.2µM; PLK1 PBD inh: inactive; JMJD2A Tudor: 3.16µM; KAT2A inh: inactive; BAZ2B inh: 39.8µM

How did O=C1c2c(Cl)c(Cl)c(Cl)c(Cl)c2C(=O)N1c1nccs1 do in these assays?
HP1b chromo inh: inactive; PLK1 PBD inh: inactive; JMJD2A Tudor: inactive; PI5P4K alpha inh: inactive

Results for O=C(Nc1ccc2nc3n(c(=O)c2c1)CCCC3)c1cccnc1Cl ?
HP1b chromo inh: inactive; PLK1 PBD inh: 19µM; JMJD2A Tudor: inconclusive; PI5P4K alpha inh: inactive

Results for COc1ccc(NC(=S)NC(NC(=O)c2cccc(C)c2)C(Cl)(Cl)Cl)c([N+](=O)[O-])c1 (centres undefined) ?
HP1b chromo inh: inactive; PLK1 PBD inh: inconclusive; JMJD2A Tudor: inactive[11.4 µM]; PI5P4K alpha inh: inactive; KAT2A inh: inactive; BAZ2B inh: inconclusive

Results for CCC(C)NC(=O)C1CCN(C(=O)c2cc3sccc3n2Cc2ccc(Cl)cc2)CC1 (centres undefined) ?
HP1b chromo inh: inactive; JMJD2A Tudor: inactive; KAT2A inh: inactive; BAZ2B inh: inactive

How did N#CC1(c2ccccc2)CCC(NCCc2ccccc2)CC1 (centres undefined) do in these assays?
HP1b chromo inh: inactive; PLK1 PBD inh: inactive; JMJD2A Tudor: 50µM; PI5P4K alpha inh: inactive; KAT2A inh: inactive; BAZ2B inh: 56µM

Results for CC(C)C[C@@H](CNCC(=O)[C@H](C)NC(=O)c1[nH]cnc1C(=O)N[C@H](CN)CC(C)C)NC(=O)c1nc[nH]c1C(=O)N[C@@H](C)C(=O)O ?
HP1b chromo inh: inactive; PLK1 PBD inh: inconclusive; JMJD2A Tudor: 56µM; PI5P4K alpha inh: inactive

Results for CC(C)C(=O)OCC(=O)Nc1ccc(N=Nc2ccccc2)cc1 ?
HP1b chromo inh: inconclusive; PLK1 PBD inh: inactive; JMJD2A Tudor: 35µM; PI5P4K alpha inh: inactive; KAT2A inh: inactive; BAZ2B inh: 40µM
